From PubChem
GBA mod: alters purified human glucocerebrosidase activity. Potency, µM. hit rate 1.1% among 48,000. P04062. purified enzyme, resorufin glucoside fluorescence (screen aimed at inhibitors), 20 min; in the data active = potency below about 15 µM; inconclusive = mostly about 16 µM to 33 µM;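 also: the screen sought inhibitors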
Target sequence (P04062 whole entry, looked up): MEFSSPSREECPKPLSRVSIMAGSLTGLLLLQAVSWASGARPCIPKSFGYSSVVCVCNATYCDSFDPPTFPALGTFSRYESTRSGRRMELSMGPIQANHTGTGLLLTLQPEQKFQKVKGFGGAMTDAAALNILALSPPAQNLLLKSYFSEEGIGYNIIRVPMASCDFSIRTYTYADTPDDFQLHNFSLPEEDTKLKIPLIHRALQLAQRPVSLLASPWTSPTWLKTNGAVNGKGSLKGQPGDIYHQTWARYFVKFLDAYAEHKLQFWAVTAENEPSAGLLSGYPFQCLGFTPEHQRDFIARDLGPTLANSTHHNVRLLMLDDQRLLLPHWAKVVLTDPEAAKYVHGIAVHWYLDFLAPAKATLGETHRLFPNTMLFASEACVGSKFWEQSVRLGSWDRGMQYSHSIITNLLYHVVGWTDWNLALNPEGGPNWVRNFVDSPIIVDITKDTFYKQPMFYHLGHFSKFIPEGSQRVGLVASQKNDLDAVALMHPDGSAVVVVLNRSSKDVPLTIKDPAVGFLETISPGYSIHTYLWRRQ
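Compounds titrated against 0.2 nM normal enzyme, 30 uM resorufin beta-D-glucopyranoside substrate, citrate/phosphate buffer with taurocholate and tween-20, pH 5.9. Reaction ran 20 min at room temperature; fluorescence (Ex 548/Em 600) gave AC50.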
HBB splice mod: alters splicing of the hemoglobin beta chain; HBB splicing reporter cell assay, activation; EGFP reporter with mutant IVS2-654 intron; response scale: normalised to 500 nM splice-correcting PNA; Potency, µM (top dose mostly 46.1 µM), hits mostly activators; hit rate 0.06% among 65,000; AID 925
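HeLa cells stably expressing EGFP interrupted by mutant beta-globin intron 2 (IVS2-654), 500/well in 2% FCS. Treated with compound for 2 days at 37C. Splicing correction scored as total well GFP intensity (488 nm excitation, 500-520 nm emission); 500 nM antisense PNA served as control.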
UbGFP stabilizer: inhibits proteasome, raising ubiquitin-GFP reporter fluorescence | Ubiquitin-GFP reporter cells, proteasome inhibition, GFP fluorescence; response scale: untreated = 0%, 10 µM MG-132 = 100% | Potency, µM (titrated, usually from 45.9 µM), hits mostly activators | 67,000 tested, under 10 active | AID 526; active = well fitted activation curve with a large enough effect, not every such curve was filed as active; inconclusive = small, poorly fitted or top-dose-only effect, or another doubt; inactive = no such curve, though single readings can be large or run the other way
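Proteasome blockade was scored as a rise in GFP-expressing U2OS cells carrying a ubiquitin(G76V)-GFP construct, imaged after 4 hr compound treatment at 37 °C across a 46 uM–2.9 nM series.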
Hsp90 Hop PPI: changes Hsp90-Hop TPR2A binding signal, up or down | hit rate 0.44% among 71,000 | AlphaScreen TPR2A-His6 binding biotin-Hsp90 C-terminal peptide | AID 595 | Potency, µM (doses to about 57 µM); active = well fitted curve in either direction with a large enough effect; inconclusive = small, poorly fitted or top-dose-only effect, or another doubt
USP2a inh: inhibitors of human ubiquitin-specific protease USP2a | O75604 | USP2a enzymatic assay, qHTS inhibition | Potency, µM (highest dose often 38.3 µM), actives largely listed as inhibitors | hit rate 0.1% among 60,000; also: nearly all actives have a fitted effect of over 60% in size
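USP2 core (20 nM final) was preincubated with compound for 30 min at RT in 20 mM Tris-HCl pH 8.0, 2 mM CaCl2, 2 mM beta-mercaptoethanol; Ub-PLA2 (20 nM) plus NBD C6-HPC (20 uM) then added, fluorescence read after 2.5 h.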
GFP derepression: epigenetic modulators derepressing GFP locus in mouse cells; hit rate 0.09% among 68,000; mouse C127i GFP locus derepression, cytometry, 30 h; Potency, µM (top dose mostly 46.1 µM)
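Read-out is the number of GFP-positive cells, scored as fluorescent objects 20 to 120 um wide, reflecting derepression of a silenced CMV-GFP reporter in murine C127i cells after 30 h compound exposure at 37 C.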
A number is an active result; - = inactive; ? = inconclusive; . = not tested or not shown; [ ] = another dose, or the depositor's remark. Rows were chosen to be rich in hits. Some 1.1% of all compounds tested hit in one or more screens of this group. Unless noted, calls follow the shape of the dose curve; as a rule, active = well fitted curve in the direction sought with a large enough effect; inconclusive = small, poorly fitted or top-dose-only effect, or another doubt; inactive = no such curve, though single readings can be large; an effect the other way counts as inactive or inconclusive.

SMILES	GBA mod	HBB splice mod	UbGFP stabilizer	Hsp90 Hop PPI	USP2a inh	GFP derepression
CC(C)=NOCc1ccc(-c2cn([C@@H]3COC[C@@H]3O)nn2)cc1	.	-[9.22 µM]	.	.	.	.
O=C(Cl)c1c(Cl)cccc1Cl	.	-	.	-	.	.
Cn1cccc1C(=O)N1CCC2(CCN(C(=O)Nc3cccc(C#N)c3)CC2)CC1	.	-	-	-	-	-[9.22 µM]
O=C(NCC12CC3CC(CC(C3)C1)C2)c1nn2c(c1Cl)NC(c1ccco1)CC2C(F)(F)F (stereo not drawn)	14	-	-	-	-	-
Cc1c(C)c2cc(Cl)c(O)c(CN(C)C)c2oc1=O	-	-	-	-	-	-
CCN(CC)c1ccc2cc(C(=O)Nc3ccccn3)c(=O)oc2c1	.	.	.	.	.	-
CCOC(=O)c1ccc(NC(=O)C2CCN(S(=O)(=O)CC)CC2)cc1	-	-	-	-	-	-
O=C(Oc1ccc(OC(=O)N2CCOCC2)cc1)c1ccccc1	8.03	-	-	-	-	-
N#CC1=C(N)C(C#N)(C#N)C2(CCC3(CC2)OCCO3)C2CC3(CC=C12)OCCO3 (stereo not drawn)	-	-	-	-	-	-
O=S(=O)(c1cccc(C(F)(F)F)c1)N(CCCN1CCOCC1)Cc1cccs1	10.9	-[0.369 µM]	-	-	-	-
COc1ccc(N2CCN(S(=O)(=O)c3cccc(C(F)(F)F)c3)CC2)cc1	-	-	-	-	-	-
O=C(Nc1nc(-c2cccs2)cs1)c1ccc(Cl)s1	.	-	-	?	.	.
CC1=C(C(=O)Nc2ccccc2)C(c2ccco2)C(C#N)=C(SCc2ccccc2)N1 (stereo not drawn)	.	-	-	-	-	-
COc1ccccc1CNc1nc(-c2ccoc2)nc2ccccc12	.	-	-	-	-	-[9.22 µM]
O=C(O)C(F)(F)C(F)(F)C(F)(F)C(F)(F)C(=O)O	.	-[9.22 µM]	-[9.17 µM]	-[11 µM]	.	-[9.22 µM]
CCS(=O)(=O)N1CCC(C(=O)Nc2cc(Cl)ccc2O)CC1	14	-	-	-	-	-
CCN(CC)S(=O)(=O)c1ccc(S(=O)(=O)Nc2cc3c(cc2C(C)=O)OCO3)cc1	14.9	.	-	-	-	-
N#CCCn1c(=O)c(CCc2ccccc2)nc2cnc(Oc3cccc(Cl)c3)nc21	.	-	-	-	-	-[9.22 µM]
CC1(C)Cc2ccccc2-c2nnc(-c3ccc(O)cc3)n21	8.36	.	-	-	-	-
CC1=C(/C=C/C(C)=C/C=C/C(C)=C/C(=O)O)C(C)(C)CCC1	.	.	.	.	.	10µM
Oc1ccc(CN2CCN(Cc3ccccc3)CC2)c2cccnc12	-	.	-	3.98µM	-	?
O=C(c1cccc(F)c1)N1CCC2(CCCN(C(c3ccccc3)c3ccccc3)C2)CC1	.	-	-	-	-	-[9.22 µM]
CC1CCN(c2nc(-c3ccco3)c3c(c2C#N)CC(C)(C)OC3)CC1	.	-	-	25.1µM	.	.
Nc1nc(Nc2cccc(F)c2)nc2ccccc12	12.8	.	-	-	-	-
Cc1nn(-c2nc3ccccc3s2)c(N)c1-c1ccccc1	-	-	-	-	-	-
SMILES	GBA mod	HBB splice mod	UbGFP stabilizer	Hsp90 Hop PPI	USP2a inh	GFP derepression
COCCCn1c2nc3ccccc3nc2c2c(=O)n(Cc3ccc(Cl)cc3)cnc21	7.33	-	-	-	-	-
CN(C)CCNS(=O)(=O)c1ccc(Cl)cc1	-	-	-	-	-	-
FC(F)Sc1ccc(Nc2ncnc3nc[nH]c23)cc1	5.34	-	-	-	-	-
Fc1ccc(Nc2nc(N3CCOCC3)c3ccccc3n2)cc1	.	-	-	-	-	-
CC=C(Cl)Cl	.	-	.	-	.	.
O=C(O)CC[C@]1(C(=O)O)CCC(=O)c2ccccc21	.	-[9.22 µM]	-[9.17 µM]	-[11 µM]	.	-[9.22 µM]
Cc1noc(C)c1C(=O)N1CCC2(CC1)CN(C(=O)Nc1cccc(F)c1)C2	.	-	-	-	-	-[9.22 µM]
CCc1ccc(CCC(=O)Nc2nnc(CC)s2)o1	12	-	-	-	-	-
COc1ccccc1-c1nc(C#N)c(N2CCN(Cc3ccccc3)CC2)o1	12	-[0.369 µM]	-	?	-	-
O=C1c2ccccc2C(=O)c2c1ccc(O)c2O	.	.	.	.	-	.
Oc1c(CN2CCCCC2)cc(Br)c2cccnc12	-	-	-	3.16µM	-	3.16µM
CC1=CC(=O)C2=C(C)CC[C@@H]3[C@H](OC(=O)[C@H]3C)[C@H]12	.	.	-	-	.	-[9.22 µM]
CCCn1c(=N)n(CC(O)COc2cccc(C)c2)c2ccccc21 (stereo not drawn)	12.1	-	-	-	-	-
N#Cc1nc(Cc2cccc3ccccc23)oc1NCCCN1CCOCC1	-	-	-	-	-	-
Nc1nc(N)c2nn(-c3ccc(C(=O)O)cc3)nc2n1	.	-[9.22 µM]	-[9.17 µM]	-[11 µM]	.	-[9.22 µM]
CCCCCCCC(=O)O	.	-	.	-	.	.
C[N+](C)(C)CC(=O)N/N=C\c1c(O)ccc2ccccc12	.	-[9.22 µM]	-[9.17 µM]	3.2µM	.	-[9.22 µM]
OB(O)O	.	-	.	-	.	.
CCCCCNC(=O)c1ccc2c(=O)n(CC3CCCO3)c(=O)[nH]c2c1 (stereo not drawn)	11	-	-	?	-	-
Oc1ccc(CNc2ccc(F)cc2)c2cccnc12	-	.	-	7.94µM	-	-
C=CCN1CCc2c(cc(O)c(O)c2Br)[C@H](c2ccccc2)C1	.	-	-	10µM	-	-
COc1ccc(OC)c(NC(=O)c2cc(S(=O)(=O)NCc3ccco3)ccc2F)c1	5.32	-	-	-	-	-
COc1ccc(CNC(=O)C(C#N)c2nc3ccccc3nc2N2CCCC2)cc1 (stereo not drawn)	-	13µM	?	-	-	?
c1ccc(CNCCN2CCNCC2)nc1	-	-[0.369 µM]	-[9.17 µM]	4µM	-	-
NC[C@@H](O)CSCc1ccc(Cl)cc1	.	-[9.22 µM]	-[9.17 µM]	-[11 µM]	.	-[9.22 µM]
NS(=O)(=O)c1ccc(N=Nc2nc3[nH]cnc(=S)c3[nH]2)cc1	.	3.98µM	-[9.17 µM]	-[11 µM]	.	-[9.22 µM]
CC(C)=CCC/C(C)=C/CO/N=C1/C[C@@H](O)[C@@H](O)[C@@H]2[C@@H]3C(=O)N(C4CCCCC4)C(=O)[C@H]3CC[C@H]12	.	-[9.22 µM]	.	.	.	.
